# Data: ChEMBL document CHEMBL1157539, “Thousands of chemical starting points for antimalarial lead identification” (Nature, 2010)
# Key:
# Type in all cases: functional
# Plasmodium falciparum [1] = assay: GSK_TCMDC: Inhibition of Plasmodium falciparum 3D7 in whole red blood cells, using parasite LDH activity as an index of growth. Test compounds present at 2uM
# Plasmodium falciparum [2] = assay: GSK_TCMDC: Inhibition of Plasmodium falciparum Dd2 in whole red blood cells, using parasite LDH activity as an index of growth. Test compounds present at 2uM
# HepG2 = assay: GSK_TCMDC: Percent inhibition of human HepG2 cell line. Test compounds present at 10uM.
SMILES,Inhibition (Plasmodium falciparum [1]) [%],Inhibition (Plasmodium falciparum [2]) [%],Inhibition (HepG2) [%]
CC(=O)O.C[C@H](NC(=O)[C@H](Cc1ccccc1)NC(=O)OC(C)(C)C)C(=O)N[C@@H](CC1CCCCC1)C(O)CN (stereo not given in full),96,64,0
CC(=O)N[C@H](C(=O)Nc1ccc(-c2cccc(-c3nc4cccc(C)c4[nH]3)c2)cc1)C(C)C,89,10,9
O=C(CCc1c[nH]cn1)Nc1ccc(-c2ccc(-c3nc4ccccc4[nH]3)cc2)cc1,98,70,46
COc1ccc(CNC2Cc3ccccc3C2)cc1-c1ccc(OC)c(S(=O)(=O)NCCN2CCCC2)c1.O=C(O)C(F)(F)F,100,97,31
CC(C)Cn1c(Sc2ccc(C#N)c([N+](=O)[O-])c2)nnc1-c1ccccc1Cl,93,46,18
COc1ccc(-n2nc(C(=O)NCCC3=CCCCC3)c3ccccc3c2=O)cc1,94,59,0
COc1cccc(C(=O)Nc2nc3c(s2)CCN(Cc2ccccc2N2CCNCC2)CC3)c1.O=C(O)C(F)(F)F,89,11,7
CCCN1CCN(c2cc(NCC)c3c4c(onc24)-c2ccccc2C3=O)CC1,96,11,4
COc1ccc2ncc(F)c([C@@H](O)CN3CCC(NCc4cc(C#N)c5c(c4)CCO5)CC3)c2n1,92,50,15
CN1Cc2ccc(NS(=O)(=O)c3ccc(-c4ccoc4)cc3)cc2C1.Cl,97,2,0
CC(=O)Oc1ccc(C(=O)Oc2ccccc2C#CC#N)cc1OC(C)=O,93,61,23
CC(=O)NCCNCc1cccc(C(=O)NCc2cccc(C(F)(F)F)c2)c1,95,0,1
Cc1csc(-c2ncc(OC[C@@H](N)Cc3ccccc3)cc2-c2ccc3[nH]nc(C)c3c2)c1.O=C(O)C(F)(F)F,98,35,48
COc1ccc(N2CCN(CCCCNCc3ccc(NC(=O)c4cc(Cl)cc(Cl)c4)cc3)CC2)c(OC)c1,100,99,39
O=C(NCc1ccccc1)Nc1cccc(-c2cccc(-c3nc4cc(C(F)(F)F)ccc4[nH]3)c2)c1,95,30,56
COc1cccc(-c2[nH]c3ccccc3c2CN2CCC(c3c(C)cccc3C)CC2)c1,99,24,32
CC1CN(c2cccc3c2nc(-c2cncc(C#N)c2)n3CCNCc2ccccc2)CC(C)O1.O=C(O)C(F)(F)F (stereo not given),83,9,0
CC(=O)Nc1ncc(C(=O)Nc2cccc(-c3ccc(-c4nc5cccc(C)c5[nH]4)cc3)c2)s1,100,78,69
CN1CCC(N2CCN(c3ccc4c(=O)nc(CCc5cccc(F)c5F)n(CC(=O)N(C)Cc5ccc(-c6ccc(C(F)(F)F)cc6)cc5)c4n3)CC2)CC1.O=C(O)C(O)C(O)C(=O)O,100,99,15
NCc1cccc(-c2cccc(CNC3CCN(Cc4ccccc4)CC3)c2)c1.O=C(O)C(F)(F)F,100,45,9

SMILES,Inhibition (Plasmodium falciparum [1]) [%],Inhibition (Plasmodium falciparum [2]) [%],Inhibition (HepG2) [%]
O=C1COC2(CN1C1CCN(Cc3ccc(O)c(Cl)c3)C1)c1ccccc1-c1ccccc12.O=CO (stereo not given),93,63,5
COc1ccc(-c2ccc(NC(=O)c3ccc(Cl)cc3)cc2)cc1CN1CCNCC1.O=C(O)C(F)(F)F,99,24,14
O=C(NCCN1CCCCC1)c1ccc(CNC(=O)c2ccc(O)c(-c3ccc(Cl)c(Cl)c3)c2)cc1,93,68,3
Cc1cc(N[C@@H](Cc2ccccc2)C(=O)Nc2ccccc2)nc(NCCc2ccc(F)cc2)n1.O=C(O)C(F)(F)F,96,81,26
CCCCCC(C)C(C)c1cc(O)c2c(c1)OC(C)(C)C=C2c1cc[n+]([O-])cc1 (stereo not given),91,2,11
CC1CCC(C[C@@H](C(=O)N[C@@H](CCC(=O)N2CCCCC2)C(=O)Nc2nccs2)[C@H](C(C)C)N(O)C=O)CC1 (stereo not given in full),87,70,38
CCNc1cc(C(=O)N[C@@H](Cc2ccccc2)[C@H](O)CNC(C)(C)c2cccc(OC)c2)cc(N2CCCC2=O)c1.O=CO,100,99,0
O=C(Nc1cccc(-c2ccc(-c3nc4cc(C(F)(F)F)ccc4[nH]3)s2)c1)c1ccncc1,99,46,79
O=C(NC1CCN(c2ccnc3ccccc23)C1)c1cccc(C(F)(F)F)c1.O=C(O)C(F)(F)F (stereo not given),94,86,28
Cl.N#Cc1ccc(C=CC(=O)NC2CCC(CCN3CCc4ccc(-c5cnccn5)cc4CC3)CC2)cc1 (stereo not given),100,87,37
CCN(CC)CCCC(C)N/C(=N\c1ccccc1Br)Nc1ccc(C#N)cc1O (stereo not given),89,0,4
Cc1cnc(NCC2CCCCC2)nc1N[C@@H](CO)C(=O)Nc1ccccc1.O=C(O)C(F)(F)F,83,56,0
CCCNC(=O)c1cncc(-c2cccc(CNC3Cc4ccccc4C3)c2)c1.O=C(O)C(F)(F)F,100,2,0
COc1ccc(-c2ccc(NC(=O)c3ccc(C#N)cc3)cc2)cc1CN1CCNCC1.O=C(O)C(F)(F)F,96,42,23
O=C(CNC(=O)c1ccc(O)cc1)Nc1ccc(-c2cccc(-c3nc4cc(C(F)(F)F)ccc4[nH]3)c2)cc1,92,47,26
O=C(NC1CCN(Cc2ccccc2)CC1)c1cccc(Nc2nc(-c3ccccc3)cs2)c1,84,3,70
COc1ccc(CON2C(=N)N=C(N)NC2(C)C)cc1OC.Cl,96,97,68
CCOC(=O)CNC(=O)N1CCN(C(=O)NCC(=O)OCC)CC1,93,0,0
C=C(C)COc1ccc(-c2n[nH]c(C(F)(F)F)c2-c2ccccc2OC)c(O)c1,98,72,19
CC(=O)Nc1ccc([N+](=O)[O-])c2c(Br)cccc12,100,0,0

SMILES,Inhibition (Plasmodium falciparum [1]) [%],Inhibition (Plasmodium falciparum [2]) [%],Inhibition (HepG2) [%]
O=C(Cc1ccccc1)NC(CCN1CCC(NC(=O)c2ccc(Cl)cc2)CC1)c1ccc(Cl)c(Cl)c1 (stereo not given),85,23,17
COc1cc(SC)c(Br)cc1-c1nc2ccncc2[nH]1,91,9,5
O=C(/C=C/c1ccc(C(F)(F)F)cc1)NCCCCCN1CCCN(C(=O)Nc2ccc(Cl)cc2)CC1,99,0,28
CN1CCC(Oc2cc(NC(=O)Nc3ccc(-c4ccncc4)c(C(F)(F)F)c3)ccc2Cl)CC1,100,92,30
Oc1cc(-c2cccc(C(F)(F)F)c2)nc(Nc2ccc(Cl)c(Cl)c2)n1,97,97,57
COc1ccc2ncc(F)c(CCN3CC[C@@H](CNCc4ccc5c(c4C)OCCO5)C3)c2n1.Cl,94,11,17
Cc1ccc(CCNCC(O)c2cccc(C(F)(F)F)c2)cc1.Cl (stereo not given),94,83,0
COc1nc2c(N3CCN(CCNCc4ccc5c(n4)NC(=O)CS5)CC3)ccnc2cc1F,100,96,18
COc1ccc(-c2cc(C(=O)Nc3ccc4[nH]c(-c5ccccc5)nc4c3)[nH]n2)cc1.O=C(O)C(F)(F)F,90,78,77
O=C(Nc1ccc(Cl)c(Cl)c1)N1CCC(CNCc2cccc([N+](=O)[O-])c2)CC1.O=C(O)C(F)(F)F,98,6,13
Nc1c(Cl)cc(C(O)CNCCCCCCOCCC=C2CCOCC2)cc1Cl (stereo not given),100,9,7
COc1cc(Br)c(NC(=O)Nc2ccc(C(F)(F)F)c(O[C@@H]3CCN(C)C3)c2)cc1OC.Cl,97,27,10
O=C(Nc1cc(Oc2ccc(O)cc2)cc([N+](=O)[O-])c1)c1cc(-c2ccc(F)cc2)no1,88,37,61
Cn1nc(-c2ccc(CN[C@@H]3CCc4ccc(O)cc43)cc2)c2cnc(NC3CCCC3)nc21,97,8,12
CCc1ccc(CN2CCC(C(=O)Nc3ccc(-c4nc5ccccc5[nH]4)cc3)CC2)o1,99,94,29
CC[C@H](C)CNC(=O)c1ccnc(-c2ccc(CNCCCc3ccccc3)cc2)c1.O=C(O)C(F)(F)F,100,84,17
Cc1ccccc1C1CCN(C2CCC(NC(=O)/C=C/c3cccc(F)c3)CC2)CC1 (stereo not given),84,38,46
O=C(NCCN1CCCC1)c1cccc(Nc2nccc(Nc3ccc(Oc4ccccc4)cc3)n2)c1,100,18,33
COc1ccc(-c2cnc3ccc(NCc4ccc(F)cc4)nn23)cc1OC,97,99,35
Cc1nc2ccc3ccc(CNc4ccc(C(=O)N[C@@H](CCC(=O)O)C(=O)N[C@@H](Cc5cccs5)C(=O)O)c(F)c4)cc3c2c(=O)[nH]1,97,96,43
